Common to all, as to assay: NCI-60 one-dose screen, 48 h (100 = growth as untreated, 0 = no growth, -100 = all killed)
The subject of one test is NCI-H226 lung. The settings on record: 10 µM.
For another test, the system named is NCI-H322M lung. To be noted: 10 µM.
For a further test, the system named is HOP-62 NSCLC. To be noted: 10 µM.
The next test deals with NCI-H460 lung. To be noted: 10 µM.
A further test relates to A549/ATCC NSCLC. The settings on record: 10 µM.
For a further test, the system named is 786-0 renal. The settings on record: 10 µM.
Another test has as its system DU-145 prostate. To be noted: 10 µM.
A further test deals with SF-268 CNS. The settings on record: 10 µM.
A further test concerns SF-295 CNS. To be noted: 10 µM.
For a further test, the system named is SF-539 CNS. To be noted: 10 µM.
A further test has as its system HCT-15 colon. The settings on record: 10 µM.
In the next test the test system is HT29 colon. The settings on record: 10 µM.
Another test has as its system SNB-75 CNS. To be noted: 10 µM.
The next test deals with SNB-19 CNS. To be noted: 10 µM.
The test system of a further test is PC-3 prostate. The settings on record: 10 µM.
Another test relates to EKVX NSCLC. The settings on record: 10 µM.
A further test concerns UO-31 renal. The settings on record: 10 µM.
The next test deals with ACHN renal. The settings on record: 10 µM.
The next test deals with HL-60(TB) leukemia. The settings on record: 10 µM unless noted.
A further test deals with MOLT-4 leukemia. The settings on record: 10 µM.

This note sets out measurements from PubChem BioAssay (NCI).

Molecules are shown by their SMILES. Several values for one entry are separate records, joined by “and”; a condition that tells them apart may be missing. Equal entries are not always repeated. This is part of a sample that, as a whole, favours compounds with a hit. Of some 83,000 tested, about 20% had one in any assay.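 Single-dose data. Exposure time 48 hours. Values below 10 considered active.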 Activity calls are given as the source filed them.

As for `CC1=C2C(=O)[C@](C)(CO)C=C2C(=O)[C@](C)(O)C12CC2`, the growth was 74.7% (inactive) in the test with NCI-H226 lung; 61.6% (inactive) in the test with NCI-H322M lung; 22% (inactive) in the test with HOP-62 NSCLC; 5.34% (active) with NCI-H460 lung; 13.2% (inactive) with A549/ATCC NSCLC; 5.58% (active) with 786-0 renal. Moreover, the growth in the test with DU-145 prostate is 7.23% (active); in the test with SF-268 CNS, 10.5% (inactive); in the test with SF-295 CNS, 6.45% (active); in the test on SF-539 CNS, 4.6% (active); in the test on HCT-15 colon it was -9.55% (active); with HT29 colon it was 2.57% (active). Besides, the growth with SNB-75 CNS was 38.9% (inactive); in the test with SNB-19 CNS, 60.2% (inactive); with PC-3 prostate it was 21.6% (inactive); in the test with EKVX NSCLC, 64.7% (inactive); in the test on UO-31 renal, -20.7% (active); with ACHN renal it was -21.9% (active). Further, the results for the growth in the test on HL-60(TB) leukemia and in the test with MOLT-4 leukemia were -21.6% (active) and 27.3% (inactive), respectively.
Consider `CC1=C2C(=C[C@@](C)(COS(C)(=O)=O)[C@@H]2O)C(=O)[C@](C)(O)C12CC2`, for which the growth with NCI-H226 lung was -15.3% (active); in the test on NCI-H322M lung, 4.33% (active); in the test on HOP-62 NSCLC it was 0.685% (active); in the test on NCI-H460 lung, 7.36% (active); with A549/ATCC NSCLC, 11.3% (inactive); in the test on 786-0 renal, 4.19% (active). Further, the growth with DU-145 prostate is 9.22% (active); with SF-268 CNS, 5.21% (active); with SF-295 CNS, -2.13% (active); in the test on SF-539 CNS it was -26.2% (active); with HCT-15 colon, 3.8% (active); in the test on HT29 colon, 3.64% (active). Also, the growth is -74.6% (active) in the test on SNB-75 CNS; 4.72% (active) in the test with SNB-19 CNS; 6.69% (active) in the test on PC-3 prostate; 4.37% (active) in the test on EKVX NSCLC; -8.95% (active) in the test on UO-31 renal; -0.611% (active) with ACHN renal. Moreover, the figures for the growth with HL-60(TB) leukemia and with MOLT-4 leukemia were -9.62% (active) and 10.4% (inactive), respectively.
As for `C/C=C/CC(C)C(O)[C@H](NC(=O)[C@@H]1CCCN1C(=O)C(C)(C)NC(=O)CCCCCCC)C(=O)N[C@@](C)(CC)C(=O)N[C@@H](CCC(N)=O)C(=O)N[C@H](CCC(N)=O)C(=O)NC(C)(C)C(=O)NC(C)(C)C(=O)N[C@@H](CCC(N)=O)C(=O)N[C@H](CC(C)C)C(=O)N[C@H](CO)CC(C)C` (stereo not given in full), the growth is 105% (inactive) and 6.63% (active) in the test with NCI-H226 lung; 108% (inactive) and 70% (inactive) in the test with NCI-H322M lung; 95.9% (inactive) and 14.5% (inactive) in the test on HOP-62 NSCLC; 105% (inactive) and 13.1% (inactive) in the test on NCI-H460 lung; 109% (inactive) and 30% (inactive) with A549/ATCC NSCLC; 103% (inactive) and 39.8% (inactive) with 786-0 renal. For the same molecule, the growth in the test with DU-145 prostate was 110% (inactive) and -35.4% (active); in the test with SF-268 CNS, 107% (inactive) and -8.99% (active); with SF-295 CNS it was 98.8% (inactive) and -22.2% (active); in the test with SF-539 CNS, 100% (inactive) and -45.7% (active); in the test with HCT-15 colon, 100% (inactive) and 22.1% (inactive); in the test on HT29 colon, 113% (inactive) and 37.8% (inactive). In addition, the growth was 109% (inactive) and -30.3% (active) in the test with SNB-75 CNS; 101% (inactive) and 14% (inactive) in the test on SNB-19 CNS; 103% (inactive) and 17.3% (inactive) in the test on PC-3 prostate; 100% (inactive) and 5.16% (active) with EKVX NSCLC; 96.7% (inactive) and 16.1% (inactive) in the test on UO-31 renal; 103% (inactive) and 32% (inactive) in the test with ACHN renal. The growth with HL-60(TB) leukemia is 94.8% (inactive) and -6.76% (active); in the test with MOLT-4 leukemia it was 101% (inactive) and -32.4% (active).
For the molecule `CC1=C(CN(O)C(N)=O)C2=C(C)C3(CC3)[C@@](C)(O)C(=O)C2=C1`, the growth was -46.8% (active) with NCI-H226 lung; 5.16% (active) with NCI-H322M lung; -9% (active) in the test with HOP-62 NSCLC; -11.2% (active) with NCI-H460 lung; -8.35% (active) in the test with A549/ATCC NSCLC; -5.47% (active) with 786-0 renal. The growth with DU-145 prostate was -2.79% (active); in the test on SF-268 CNS, -14.7% (active); in the test with SF-295 CNS it was -11.4% (active); with SF-539 CNS, -46.1% (active); in the test with HCT-15 colon, 0.564% (active); with HT29 colon, 0.349% (active). Further, the growth in the test on SNB-75 CNS is -52.8% (active); in the test on SNB-19 CNS it was 16.2% (inactive); with PC-3 prostate, 2.36% (active); in the test with EKVX NSCLC, -24.1% (active); with UO-31 renal, -31.8% (active); in the test with ACHN renal, -14.4% (active). Besides, the growth in the test on HL-60(TB) leukemia is -28.2% (active); in the test with MOLT-4 leukemia it was 104% (inactive).
`C=C1[C@@H](C)C2[C@H](Cc3ccccc3)NC(=O)[C@]23[C@H](OC(C)=O)/C=C/[C@@](C)(O)C(=O)[C@@H](C)C/C=C/[C@H]3[C@@H]1O` (stereo not given in full): the growth in the test with NCI-H226 lung was 53.4% (inactive); in the test with NCI-H322M lung it was 87.9% (inactive); with HOP-62 NSCLC, 9.38% (active); in the test on NCI-H460 lung, 26.3% (inactive); with A549/ATCC NSCLC, 22.7% (inactive); in the test with 786-0 renal, 28.8% (inactive). Moreover, the growth in the test on DU-145 prostate is 48% (inactive); in the test on SF-268 CNS, 34.5% (inactive); in the test on SF-295 CNS, 51.4% (inactive); with SF-539 CNS it was 24% (inactive); in the test on HCT-15 colon it was 45.8% (inactive); with HT29 colon, 11.8% (inactive). The growth was -10.7% (active) in the test on SNB-75 CNS; 50.4% (inactive) with SNB-19 CNS; 69.4% (inactive) in the test on PC-3 prostate; 50.5% (inactive) in the test on EKVX NSCLC; -14.6% (active) in the test with UO-31 renal; 41.9% (inactive) in the test with ACHN renal. The growth is 31.7% (inactive) in the test on HL-60(TB) leukemia and 62.3% (inactive) in the test with MOLT-4 leukemia.
With `NC1CCc2cc(O)c(O)cc2C1` (stereo not given), the growth with NCI-H226 lung is 90.7% (inactive); in the test on NCI-H322M lung it was 98.6% (inactive); in the test with HOP-62 NSCLC, 100% (inactive); in the test on NCI-H460 lung, 87% (inactive); in the test with A549/ATCC NSCLC, 82.3% (inactive); with 786-0 renal, 84.7% (inactive). Besides, the growth in the test on DU-145 prostate is 94.3% (inactive); in the test on SF-268 CNS it was 104% (inactive); in the test on SF-295 CNS, 95% (inactive); in the test on SF-539 CNS it was 94.8% (inactive); with HCT-15 colon, 41.8% (inactive); in the test on HT29 colon it was 39.7% (inactive). In addition, the growth in the test with SNB-75 CNS was 82.6% (inactive); in the test with SNB-19 CNS, 98% (inactive); in the test on PC-3 prostate it was 76.1% (inactive); in the test on EKVX NSCLC it was 93.9% (inactive); with UO-31 renal, 85.1% (inactive); with ACHN renal, 96.9% (inactive). Further, the growth with HL-60(TB) leukemia was 32.9% (inactive); with MOLT-4 leukemia, 66% (inactive).
